Compounds with a hit are over-represented: about 21% of the library has one in this group of screens.
DRD3 antagonist: qHTS of D3 Dopamine Receptor Antagonist: qHTS | D(3) dopamine receptor (Homo sapiens), P35462 | D3R cells, DiscoveRx beta-arrestin luminescence, antagonist mode; hits give low values | max response, negative = inhibition, % | hit rate 2.5% among 360,000; in the data active means max response below about -50%; inconclusive means no clear call, values can overlap the other calls; further: on the % scale 0 is the no-effect control and ±100 the full control effect
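Cells expressing the human receptor were seeded at 1500 cells/well, incubated overnight at 37 degrees C in 5% CO2, then exposed to library compounds with dopamine controls for 90 minutes at 37 degrees C before luminescent detection.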
DRD3 agonist: qHTS of D3 Dopamine Receptor Agonist: qHTS; D(3) dopamine receptor (Homo sapiens), P35462; AID 652048, 2013; D3R DiscoveRx beta-arrestin cells, luminescence, 90 min; hit rate 0.58% among 410,000; max activation, %; in the data active means max activation above about 30%; further: 0% is about no effect
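Cells at 1500/well, incubated overnight, then treated with pinned compounds (dopamine as control) for 90 min at 37 degrees C. DiscoveRx reagent added for 30 - 60 minutes at room temperature; luminescence read.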
ClpP mod: qHTS Assay for Activators of ClpP; ATP-dependent Clp protease proteolytic subunit (Bacillus subtilis (strain 168)), P80244; purified B. subtilis ClpP, FRET peptide cleavage, 20 min; Potency, µM (titrated, usually from 57.5 µM), inactives show at the top dose activity change, negative = active; hit rate 1.9% among 340,000; AID 651965, 2013; active means well fitted falling curve with a large enough effect; inconclusive means small, poorly fitted or top-dose-only effect; inactive means no such curve, though single readings can be large or run the other way; further: potency means the concentration at half of the fitted maximal effect; the source files actives as falling curves though it sought activators and does not explain the sign; nearly all actives have a fitted effect of over 65% in size
Target sequence (P80244 whole entry, looked up): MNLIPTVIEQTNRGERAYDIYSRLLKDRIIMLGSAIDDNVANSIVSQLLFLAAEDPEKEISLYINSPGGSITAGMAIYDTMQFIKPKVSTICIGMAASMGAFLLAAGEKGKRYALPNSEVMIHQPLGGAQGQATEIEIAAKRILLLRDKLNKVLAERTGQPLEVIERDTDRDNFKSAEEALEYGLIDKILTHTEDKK
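Buffer: 100 mM Tris/HCl pH8, 100 mM KCl, 0.05% low protease BSA, 2.5% glycerol, 0.01% Tween-20. ClpP 10 microg/mL final; 20 min RT; delta FRET normalized to ADEP and DMSO controls.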
DT40 TDP1 CPT: qHTS for Inhibitors of human tyrosyl-DNA phosphodiesterase 1 (TDP1): qHTS in cells in presence of CPT; hit rate 12% among 420,000; AID 686979, 2013; Potency, µM (top dose mostly 46.2 µM), inactives show at the highest dose activity change, negative = growth inhibition, actives largely listed as inhibitors; chicken DT40 Tdp1-/-;hTDP1 cells + 20 nM CPT, ATP luminescence, 48 h; further: potency means the concentration at half of the fitted maximal effect; on the % scale 0 is the no-effect control and ±100 the full control effect; nearly all actives have a fitted effect of over 55% in size
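Cell growth measured by CellTiter-Glo luminescence after a minimum 48 h, 37 C compound exposure with 20 nM CPT in Tdp1-knockout DT40 cells stably expressing hTDP1, seeded 400/well; qHTS titration format.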
TDP1 cell noCPT: qHTS for Inhibitors of human tyrosyl-DNA phosphodiesterase 1 (TDP1): qHTS in cells in absence of CPT | hit rate 15% among 420,000 | Potency, µM (series often up to 46.2 µM), for the others: at the highest dose activity change, negative = growth inhibition, hits mostly inhibitors | DT40 Tdp1-/- hTDP1 cells, no CPT, ATP luminescence, 48 h | AID 686978, 2013; further: potency means the concentration at half of the fitted maximal effect; on the % scale 0 is the no-effect control and ±100 the full control effect; nearly all actives have a fitted effect of over 55% in size
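Seeded 400 DT40-hTDP1 cells/well (vehicle DMSO, no 20 nM CPT); pinned compounds; ≥48 hr at 37 °C; CellTiter-Glo luminescence as viability measure.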
IL1B secr inh: qHTS for Inhibitors of Inflammasome Signaling: IL-1-beta AlphaLISA Primary Screen; THP-1 LPS/ATP IL-1B secretion, AlphaLISA, 16 h; hits give low values; hit rate 4.7% among 360,000; activity change, % at 57.5 µM; in the data active means activity change below about -50%; inconclusive means mostly about -30% to -49%; further: on the % scale 0 is the no-effect control and ±100 the full control effect
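Secreted IL-1B measured by AlphaLISA bead assay after 16 h compound exposure of THP-1 cells; compounds (final up to 57.5 uM) added 1 h before LPS (250 ng/mL) and ATP (1.25 mM) stimulation; lower signal means less secretion.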
* = called active by the depositor; i = inactive; ? = inconclusive; / = no result given; [ ] = remark or other dose. Unless noted, the call rests on the fitted dose curve; in most records, active means well fitted inhibition curve with a large enough effect; inconclusive means small, poorly fitted or top-dose-only effect; inactive means flat fitted curve, though single readings scatter.

SMILES	DRD3 antagonist	DRD3 agonist	ClpP mod	DT40 TDP1 CPT	TDP1 cell noCPT	IL1B secr inh
COc1ccc([N+](=O)[O-])cc1NC(=O)CSCc1ccc(Br)cc1	?	-40.4	-1.7%	?	?	-26.9
COc1cc(C(=O)Nc2scc(-c3ccccc3)c2C(=O)O)cc(OC)c1OC	0.8	3.9	-3.1%	?	13µM*	-29.4
CCOc1ccc(CCN2C(=O)C(=O)N([C@@H](CC(C)C)CN3CCC[C@@H]3CN3C(=O)C(=O)NC[C@@H]3CC(C)C)C[C@@H]2Cc2ccccc2)cc1	-15.8	-2.6	0.3%	?	?	0.0
CCOC(=O)c1ccc2c(c1)C1C=CCC1C(C(=O)OCC)N2 (configuration not stated)	0.7	13.5	/	?	?	3.4
Cc1ccc2[nH]cc(C(=O)NCc3cccs3)c(=O)c2c1	7.3	8.8	-2.4%	23.1µM*	23.1µM*	-70.5*
CCN1CCN(c2ncc(C(=O)Nc3cc(Cl)c(OC)cc3OC)c3ccccc23)CC1	-28.1	1.5	0.4%	?	20.6µM*	-11.7
Cc1ccc2ncc(C)c(/C=C/c3ccc(N(C)C)cc3)c2c1	/	/	0.6%	?	?	/
CCOc1ccccc1CN1CCN(CCCc2ccccc2)CC1CCO (configuration not stated)	-73.5*	-20.7	-1.3%	?	?	-27.8
CC(=O)OCC(OC(C)=O)C(OC(C)=O)C(OC(C)=O)C(=O)Nc1cccc(C)c1 (configuration not stated)	-2.2	16.9	3.6%	-17.6%	-1.2%	9.1
CC1=C(C(=O)Nc2ccccc2C)C(c2ccccn2)n2nc(SCc3ccccc3F)nc2N1 (configuration not stated)	/	-9.1	-0.2%	6.51µM*	10.3µM*	/
COc1cc(-c2cc(C)c3cccc(OC)c3n2)cc2c1OCCN(C(=O)CC1NC(=O)c3ccccc31)C2 (configuration not stated)	/	/	/	-13.8%[9.04 µM]	-13.8%	/
Fc1ccccc1Sc1ccccc1CNC1=NCCN1	1.3	-11.3	1.8%	20.6µM*	13µM*	-20.4
O=C(CN1C(=O)NC2(CCCC2)C1=O)OCc1cc(=O)n2cc(Br)ccc2n1	5.2	4.5	-3.7%	-4.9%	-1.0%	5.2
CC[C@]12c3[nH]c4cc(CCC(=O)N(C)C)ccc4c3CCN1C(=O)[C@@H](CC(=O)NC/C=C(\C)CCC=C(C)C)C[C@@H]2C(=O)N1CCN(C(=O)c2ccco2)CC1	-23.1	-22.2	1.7%	10.3µM*	5.8µM*	0.0
O=C(Nc1nnc(COc2ccc(Cl)cc2)s1)c1cccs1	-20.1	-8.1	-2.2%	14.6µM*	11.6µM*	1.1
O=C(COc1ccccc1)N1CCc2ccccc21	-6.3	0.1	/	-1.6%	?	0.0
O=C(CNC(=O)c1ccccc1Br)Nc1cccc(S(=O)(=O)Nc2ccccc2Cl)c1	4.0	0.1	2.4%	-8.1%	-21.1%	20.0
O=C(COc1ccccc1)N(Cc1cccnc1)c1nc2ccc(Cl)cc2s1	/	-7.9	0.9%	-10.3%	-12.8%	/
Cc1ccc(SCC(=O)NNC(=O)c2ccccc2)c(C)c1	-7.7	-3.3	/	-22.9%	?	-6.8
CC(=O)Nc1cc(C(=O)N2CCSCC2)cc2ncn(CCc3ccccn3)c12	/	/	/	-2.8%[9.04 µM]	-6.0%	/
O=C1C=C(c2c(O)ccc3ccccc23)c2ccccc2C1=O	-62.4*	-8.9	3.2%	1.16µM*	1.16µM*	-116.8*
CCc1cc(CN2CCOCC2)c(NC(=O)c2ccccc2)s1	0.0	7.6	-8.9%	-21.1%	?	-21.8

Screening results from PubChem BioAssay.
